Results taken from PubChem BioAssay.
Active and inactive are the calls of the source.

Key:
[1] = optical density shifts of acrAB sulA E. coli – strain DRC41, OD650, 48 h, E. coli filamentation inducer project, primary screen (AID 1152); conditions: higher = more signal, called active from +8 up or from −8 down;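 note: E. coli MC1000 strain DRC41 lacking acrAB efflux pump and sulA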
[2] = probe aLefty1 binding on compound microarray – biochemical, small-molecule microarray, 635/667 nm fluorescence, primary screen (AID 1153); conditions: higher = more signal;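 note: score merges spot fluorescence with signal-to-noise ratio from the scanned slide images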
[3] = plasmodial surface anion channel blockers, osmotic lysis – cell-based, P. falciparum Indochina, OD700, 1 h, primary screen (AID 1154); conditions: P. falciparum Indochina infected RBC osmotic lysis, higher = more signal, called active from +8 up or from −8 down
[4] = plasmodial surface anion channel blockers, osmotic lysis – cell-based, P. falciparum Indochina, OD700, 2 h, primary screen (AID 1155);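 note: lysis reports solute entry through the parasite surface anion channel PSAC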; conditions: P. falciparum Indochina infected erythrocytes, higher = more signal, called active from +8 up or from −8 down
[5] = changes in parasitized red cell lysis, either direction – P. falciparum Indochina, OD700, 3 h, PSAC antagonist project, primary screen (AID 1156); conditions: P. falciparum-infected erythrocytes, osmotic lysis, higher = more signal, called active from +8 up or from −8 down
[6] = plasmodial surface anion channel blockers, osmotic lysis – cell-based, P. falciparum Indochina, OD700, 18 h, primary screen (AID 1157); conditions: P. falciparum Indochina infected erythrocytes, osmotic lysis OD700, 18 h; higher = more signal, called active from +8 up or from −8 down
[7] = S6 kinase pathway phospho-S6 level changes – cell-based, A549, cytoblot, luminescence, serum-stimulated, primary screen (AID 1158); conditions: 5 h, higher = more signal;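 note: serum-stimulated A549 lung adenocarcinoma cells; signal is phosphorylated S6 detected by cytoblot immunostaining with HRP secondary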
[8] = molecular target: NADPH oxidase 2 (Homo sapiens) (UniProt P04839); assay: compounds shifting NOX2 Amplex Red fluorescence – cell-based, HEK293-NOX2, PMA-stimulated, NOX inhibitor project, primary screen (AID 1159); conditions: 45 min, higher = more signal, called active from +8 up or from −8 down; note: test concentration not given here
[9] = molecular target: NADPH oxidase 4 (Homo sapiens) (UniProt Q9NPH5); assay: compounds shifting NOX4 Amplex Red fluorescence – cell-based, HEK293-NOX4, tetracycline-induced, NOX inhibitor project, primary screen (AID 1160); conditions: HEK293-NOX4, Amplex Red H2O2 fluorescence, 45 min; higher = more signal, called active from +8 up or from −8 down
[10] = molecular target: NADPH oxidase 5 (Homo sapiens) (UniProt Q96PH1); assay: compounds shifting NOX5 Amplex Red fluorescence – cell-based, HEK293-NOX5, NOX inhibitor project, primary screen (AID 1161); conditions: HEK293-NOX5, ionomycin, 45 min, higher = more signal
NADPH oxidase 5 (Homo sapiens), sequence (Q96PH1 whole entry, looked up): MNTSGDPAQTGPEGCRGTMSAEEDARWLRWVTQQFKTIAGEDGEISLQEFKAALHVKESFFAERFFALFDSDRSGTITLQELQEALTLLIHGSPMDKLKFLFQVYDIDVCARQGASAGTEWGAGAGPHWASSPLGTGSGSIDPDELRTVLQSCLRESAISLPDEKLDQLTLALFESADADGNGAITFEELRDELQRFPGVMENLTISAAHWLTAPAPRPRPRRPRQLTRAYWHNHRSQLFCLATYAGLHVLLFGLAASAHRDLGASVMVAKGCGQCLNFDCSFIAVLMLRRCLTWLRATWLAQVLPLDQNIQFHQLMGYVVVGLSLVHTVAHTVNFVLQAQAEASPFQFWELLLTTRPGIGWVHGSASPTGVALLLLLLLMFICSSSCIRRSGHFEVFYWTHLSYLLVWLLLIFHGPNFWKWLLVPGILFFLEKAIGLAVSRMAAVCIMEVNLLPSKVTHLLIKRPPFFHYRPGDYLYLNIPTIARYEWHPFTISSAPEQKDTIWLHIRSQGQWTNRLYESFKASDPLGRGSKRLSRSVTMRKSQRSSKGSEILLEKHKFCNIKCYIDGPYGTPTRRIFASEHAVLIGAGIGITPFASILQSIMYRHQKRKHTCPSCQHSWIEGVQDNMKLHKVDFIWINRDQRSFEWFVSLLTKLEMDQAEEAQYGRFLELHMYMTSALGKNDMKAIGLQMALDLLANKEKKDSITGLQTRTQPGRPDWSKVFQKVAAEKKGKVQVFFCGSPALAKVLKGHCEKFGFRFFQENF

NADPH oxidase 4 (Homo sapiens), sequence (Q9NPH5 whole entry, looked up): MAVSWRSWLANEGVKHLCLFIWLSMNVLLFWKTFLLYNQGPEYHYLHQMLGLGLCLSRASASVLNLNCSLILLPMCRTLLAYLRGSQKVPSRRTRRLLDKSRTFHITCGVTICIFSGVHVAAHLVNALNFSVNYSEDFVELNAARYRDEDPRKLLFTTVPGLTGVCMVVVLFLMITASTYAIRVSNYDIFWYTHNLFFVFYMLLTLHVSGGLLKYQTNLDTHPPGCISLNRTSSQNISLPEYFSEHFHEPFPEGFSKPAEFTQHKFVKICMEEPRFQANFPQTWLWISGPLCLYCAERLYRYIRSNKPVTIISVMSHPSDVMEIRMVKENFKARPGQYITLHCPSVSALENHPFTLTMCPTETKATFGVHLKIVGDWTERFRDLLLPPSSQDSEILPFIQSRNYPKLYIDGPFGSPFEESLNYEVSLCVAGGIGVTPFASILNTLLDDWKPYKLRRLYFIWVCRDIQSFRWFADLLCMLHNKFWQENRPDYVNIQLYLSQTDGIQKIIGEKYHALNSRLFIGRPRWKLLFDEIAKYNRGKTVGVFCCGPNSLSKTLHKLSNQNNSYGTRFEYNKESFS
NADPH oxidase 2 (Homo sapiens), sequence (P04839 whole entry, looked up): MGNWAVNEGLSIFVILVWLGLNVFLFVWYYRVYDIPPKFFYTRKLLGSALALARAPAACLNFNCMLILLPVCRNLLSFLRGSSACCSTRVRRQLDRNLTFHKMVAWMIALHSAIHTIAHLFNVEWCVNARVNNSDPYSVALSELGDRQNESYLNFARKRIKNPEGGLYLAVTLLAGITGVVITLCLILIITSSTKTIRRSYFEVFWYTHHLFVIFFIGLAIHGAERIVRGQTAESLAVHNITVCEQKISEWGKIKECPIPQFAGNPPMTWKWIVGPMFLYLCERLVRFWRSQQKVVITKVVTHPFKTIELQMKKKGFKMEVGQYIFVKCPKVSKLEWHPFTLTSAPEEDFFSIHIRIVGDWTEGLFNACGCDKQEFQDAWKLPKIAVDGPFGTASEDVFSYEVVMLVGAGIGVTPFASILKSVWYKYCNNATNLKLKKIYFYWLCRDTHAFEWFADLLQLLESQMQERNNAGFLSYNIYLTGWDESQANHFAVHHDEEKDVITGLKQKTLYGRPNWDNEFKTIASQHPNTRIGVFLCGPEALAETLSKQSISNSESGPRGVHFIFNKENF

Structure (SMILES)	z-score [1]	composite z-score [2]	z-score [3]	z-score [4]	z-score [5]	z-score [6]	z-score [7]	z-score [8]	z-score [9]	z-score [10]
OC[C@H]1O[C@H](C#Cc2ccccc2)C=C[C@@H]1O	0.402 (inactive)	-0.425	1.74 (inactive)	0.803 (inactive)	0.802 (inactive)	0.784 (inactive)	-0.0359	-0.178 (inactive)	0.662 (inactive)	1.33
CC(CCN1CCCCc2nc(C)c(C)cc21)=NOC[C@@H](O)[C@H]1O[C@@H]2OC(C)(C)O[C@@H]2[C@H]1O	-1.25 (inactive)	-0.265	0.422 (inactive)	0.726 (inactive)	0.637 (inactive)	0.244 (inactive)	-0.67	0.0801 (inactive)	0.413 (inactive)	-0.216
O=C1[C@H]2[C@H]3[C@H](O)[C@H](O)CC(=NOC[C@@H](O)COCc4ccco4)[C@@H]3CC[C@H]2C(=O)N1C1CCCCC1	0.38 (inactive)	0.0616	7.07 (inactive)	0.409 (inactive)	0.347 (inactive)	0.329 (inactive)	-0.9	-0.0721 (inactive)	0.721 (inactive)	0.475
CCOC(=O)[C@H](Cc1ccccc1)NC(=O)CCC1CC(OC(=O)NCc2cccc3ccccc23)CC2(CCCC(COC(=O)NCc3ccc4c(c3)OCO4)O2)O1 (stereo not given in full)	1.21 (inactive)	0.0686	0.509 (inactive)	-0.255 (inactive)	-0.336 (inactive)	-0.12 (inactive)	0.184	0.691 (inactive)	0.538 (inactive)	0.712
COC(OC)[C@@H](C)[C@H](OC)[C@@H](C)[C@H](OC)c1ccccc1	0.215 (inactive)	-0.235	-0.271 (inactive)	-0.947 (inactive)	-0.75 (inactive)	-1.06 (inactive)	1.67	0.491 (inactive)	0.153 (inactive)	0.577
COc1ccc(COC(=O)NN=C2C[C@@H](O)[C@@H](O)[C@@H]3[C@@H]4C(=O)N(C(C)(C)C)C(=O)[C@@H]4CC[C@@H]23)cc1	0.244 (inactive)	-0.328	0.339 (inactive)	-0.039 (inactive)	-0.609 (inactive)	-0.0118 (inactive)	1.14	-0.384 (inactive)	0.808 (inactive)	0.315
CC(C)=NO[C@@H](C)c1cn([C@H](CO)Cc2ccccc2)nn1	-1.99 (inactive)	0.423	-0.407 (inactive)	-1.7 (inactive)	-0.222 (inactive)	-1.75 (inactive)	1.54	-0.689 (inactive)	0.0692 (inactive)	0.628
CCOC(=O)CCN1C(=O)[C@H]2[C@H]3[C@H](O)[C@H](O)CC(=NNC(=O)OCc4ccccc4)[C@H]3CC[C@H]2C1=O	-0.351 (inactive)	-0.0162	0.992 (inactive)	0.0095 (inactive)	0.0794 (inactive)	0.0606 (inactive)	-0.707	1.28 (inactive)	0.327 (inactive)	0.595
CC(=O)OC[C@H]1O[C@@H](ON=C(C)CCN2CCCCc3nc(C)c(C)cc32)[C@H](OC(C)=O)[C@@H](OC(C)=O)[C@@H]1OC(C)=O	-0.998 (inactive)	-0.0601	-0.323 (inactive)	-0.558 (inactive)	1.16 (inactive)	-1.5 (inactive)	0.314	-1.31 (inactive)	-1.24 (inactive)	-2.54
CC(=O)OC[C@H]1O[C@H](CC=NOC(C)CN2CCCCc3nc(C)c(C)cc32)C=C[C@@H]1OC(C)=O (stereo not given in full)	0.0072 (inactive)	0.589	0.595 (inactive)	0.324 (inactive)	0.417 (inactive)	0.246 (inactive)	-0.626	-1.69 (inactive)	-0.695 (inactive)	-1.24
CCOC(=O)[C@H](Cc1ccccc1)NC(=O)CCC1CC(OC(=O)NCc2ccc3c(c2)OCO3)CC2(CCCC(COC(=O)NCCOc3ccccc3)O2)O1 (stereo not given in full)	0.0897 (inactive)	-0.239	-1.84 (inactive)	0.179 (inactive)	-0.0818 (inactive)	0.0514 (inactive)	-0.138	0.339 (inactive)	0.519 (inactive)	0.653
O=C1C2=CC[C@H]3C(=O)N(C4CCCCC4)C(=O)[C@H]3[C@H]2[C@H](O)[C@@H]2O[C@H]12	-1.95 (inactive)	-0.245	-0.0599 (inactive)	-0.153 (inactive)	0.215 (inactive)	-1.56 (inactive)	-1.01	0.951 (inactive)	0.3 (inactive)	0.952
CC(C)[C@@H](OCc1ccccc1)[C@H](C)CON=C1[C@H]2CCn3c(=O)n(-c4ccccc4)c(=O)n3[C@H]2[C@H](O)[C@@H]2O[C@H]12	0.352 (inactive)	-0.186	0.509 (inactive)	-0.116 (inactive)	-0.171 (inactive)	0.245 (inactive)	-0.952	-0.662 (inactive)	0.202 (inactive)	-0.851
CCN1C(=O)[C@H]2[C@H]3[C@H](O)[C@H](O)CC(=NO[C@@H]4O[C@H](COC(C)=O)[C@@H](OC(C)=O)[C@H](OC(C)=O)[C@H]4OC(C)=O)[C@@H]3CC[C@H]2C1=O	0.59 (inactive)	0.227	0.202 (inactive)	0.195 (inactive)	-0.519 (inactive)	0.319 (inactive)	-0.639	0.357 (inactive)	0.722 (inactive)	-0.0344
C#CCCCON=C1C[C@@H](O)[C@@H](O)[C@@H]2[C@@H]3C(=O)N(C[C@@H]4CCCO4)C(=O)[C@@H]3CC[C@@H]12	0.225 (inactive)	0.145	-0.262 (inactive)	0.284 (inactive)	-1.08 (inactive)	0.354 (inactive)	-0.53	-3.03 (inactive)	0.424 (inactive)	-0.0863
CCCNC(=O)OC[C@H]1O[C@H](CCON=C[C@@H](NS(=O)(=O)c2ccc(C)cc2)[C@H](C)C=CCC(=O)OC)C=C[C@@H]1Oc1ccc(OC)cc1	0.0368 (inactive)	0.0633	5.01 (inactive)	1.2 (inactive)	0.518 (inactive)	0.441 (inactive)	-0.81	0.173 (inactive)	0.361 (inactive)	-0.746
CCOC(=O)CCN1C(=O)[C@H]2[C@H]3[C@H](O)[C@H](O)CC(=NNC(=O)OCc4ccc(OC)cc4)[C@H]3CC[C@H]2C1=O	-0.448 (inactive)	-0.0109	0.519 (inactive)	-0.0212 (inactive)	0.0927 (inactive)	0.0103 (inactive)	-0.528	1.67 (inactive)	0.619 (inactive)	0.937
COc1ccc(COC(=O)NN=C2C[C@@H](O)[C@@H](O)[C@@H]3[C@@H]4C(=O)N(C5CCCCC5)C(=O)[C@@H]4CC[C@@H]23)cc1	-0.83 (inactive)	0.94	6.59 (inactive)	1.25 (inactive)	0.101 (inactive)	0.622 (inactive)	-0.185	-0.623 (inactive)	-0.069 (inactive)	0.391
COc1ccc(COC(=O)NN=C2C[C@@H](O)[C@@H](O)[C@@H]3[C@@H]4C(=O)N(Cc5ccccc5)C(=O)[C@@H]4CC[C@@H]23)cc1	0.619 (inactive)	-0.0691	1.48 (inactive)	0.363 (inactive)	-0.188 (inactive)	0.648 (inactive)	-0.12	-6.33 (inactive)	0.284 (inactive)	-0.234
C=CC[C@@H]1C=C[C@H](ON=CC[C@@H]2C=C[C@H](OC(C)=O)[C@@H](COC(C)=O)O2)[C@@H](CO)O1	0.4 (inactive)	0.455	0.551 (inactive)	0.538 (inactive)	-0.0293 (inactive)	0.393 (inactive)	0.166	-0.893 (inactive)	0.319 (inactive)	1.03
CC(C)=NOC[C@@H](O)[C@H]1O[C@@H]2OC(C)(C)O[C@@H]2[C@H]1O	0.269 (inactive)	-0.0501	0.0289 (inactive)	0.0612 (inactive)	-0.0091 (inactive)	0.269 (inactive)	0.0226	-0.162 (inactive)	-0.514 (inactive)	0.0874
CCN1C(=O)[C@H]2[C@H]3[C@H](O)[C@H](O)CC(=NOC[C@@H](O)COCc4ccco4)[C@H]3CC[C@H]2C1=O	0.537 (inactive)	-0.22	-0.392 (inactive)	-0.025 (inactive)	-0.468 (inactive)	0.108 (inactive)	-0.18	-7.58 (inactive)	0.0462 (inactive)	0.262
CC(CCC(=O)OC[C@H]1O[C@H](C#Cc2ccccc2)C=C[C@@H]1Oc1ccc(C)cc1)=NOC(C)CN1CCCCc2nc(C)c(C)cc21 (stereo not given in full)	-0.131 (inactive)	-0.191	4.27 (inactive)	0.459 (inactive)	0.983 (inactive)	0.662 (inactive)	-0.487	-0.802 (inactive)	-0.341 (inactive)	-0.461
COc1ccc(COC(=O)NN=C2C[C@@H](O)[C@@H](O)[C@@H]3[C@@H]4C(=O)N(Cc5ccc6c(c5)OCO6)C(=O)[C@@H]4CC[C@H]23)cc1	0.701 (inactive)	0.781	15.7 (active)	2.17 (inactive)	0.18 (inactive)	0.845 (inactive)	0.767	-0.657 (inactive)	0.186 (inactive)	0.138
CC(=O)OC[C@H]1O[C@H](CCON=C(C)CCN2CCCc3nc(C)c(C)cc32)C=C[C@@H]1OC(C)=O	0.198 (inactive)	0.0861	2.13 (inactive)	1.25 (inactive)	0.872 (inactive)	0.489 (inactive)	-1.17	0.152 (inactive)	0.11 (inactive)	0.207
CCOC(=O)[C@H](Cc1ccccc1)NC(=O)CCC1CC(OC(=O)NCCc2ccc(F)cc2)CC2(CCCC(COC(=O)NCCOc3ccccc3)O2)O1 (stereo not given in full)	-0.558 (inactive)	0.0594	-1.41 (inactive)	0.363 (inactive)	-0.619 (inactive)	0.272 (inactive)	-0.345	1.26 (inactive)	0.767 (inactive)	0.471
